Laboratory results reported in PubChem BioAssay (NCI).
The panel holds about 79,000 compounds, 15% with a hit somewhere; the sample as a whole holds those more often. No stated cut-off is given here; in the data, active means growth inhibition above about 70%; inactive means the rest.

Experiments:
[1] = NCI Yeast Anticancer Drug Screen. Data for the rad50 strain (AID 155);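 further: 0% = growth of vehicle-only cultures of the same strain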; conditions: S. cerevisiae rad50 strain growth inhibition; at 50.0 µM; stronger effect = higher value
In short: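 Cells are treated with compound, grown, and their growth is then scored against vehicle-only cultures of the same repair-deficient yeast strain.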

[2] = NCI Yeast Anticancer Drug Screen. Data for the mec2-1 strain (AID 157); conditions: S. cerevisiae mec2-1 strain, at 50.0 µM, stronger effect = higher value
In short: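 Growth inhibition is read against vehicle-treated controls after compound exposure of the mec2-1 yeast strain, which is defective in DNA damage repair or cell cycle control.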

[3] = NCI Yeast Anticancer Drug Screen. Data for the sgs1 mgt1 strain (AID 161);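 further: 0% = growth of cultures given vehicle only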; conditions: S. cerevisiae sgs1 mgt1 strain, at 50.0 µM, stronger effect = higher value
In short: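 Yeast cells carrying a defined DNA-repair defect were exposed to test compounds. Growth inhibition was measured relative to vehicle-treated controls.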

[4] = NCI Yeast Anticancer Drug Screen. Data for the cln2 rad14 strain (AID 165);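 further: 0% = growth equal to vehicle treated cultures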; conditions: S. cerevisiae cln2 rad14 strain, at 50.0 µM, stronger effect = higher value
In short: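 Growth inhibition, relative to vehicle-treated controls, is the read-out. The test organism is a yeast strain with defined genetic alterations, cln2 rad14.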

[5] = NCI Yeast Anticancer Drug Screen. Data for the bub3 strain (AID 167); conditions: S. cerevisiae bub3 mutant strain, at 50.0 µM, stronger effect = higher value
In short: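 Part of a panel of yeast mutants defective in DNA damage repair or cell cycle regulation. Each strain is grown with compound, and inhibition is calculated relative to solvent-treated cultures.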

[6] = NCI Yeast Anticancer Drug Screen. Data for the mlh1 rad18 strain (AID 175); conditions: S. cerevisiae mlh1 rad18 strain growth inhibition; at 50.0 µM; stronger effect = higher value
In short: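 Cells of a genetically altered yeast strain, deficient in DNA damage repair, were treated with compound. Their growth was then compared with that of vehicle-treated cultures to give inhibition.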

Measured: growth inhibition

O=C1c2c(O)cccc2C(C(=O)CCCCC(=O)C2c3cccc(O)c3C(=O)c3c(O)cccc32)c2cccc(O)c21
inactive: [1] 1.75% | [2] 15.2% | [3] 27.3% | [4] 17.1% | [5] 17.2% | [6] 1.05%

CC(=O)/C(=C\c1ccc(/C=C(\C(C)=O)C(=O)CCN(C)C)cc1)C(=O)CCN(C)C
inactive: [1] 38.6% | [2] 58.5% | [3] 7.05% | [4] 5% | [5] 5.65% | [6] -19.6%

CCOc1ccccc1NC(=O)CC(C(=O)OC)C(=O)C(=O)OC (stereo not given)
inactive: [1] -10% | [2] 5.75% | [3] -24.1% | [4] 20% | [5] -8.9% | [6] -9.75%

CCOC(OC(C)=O)[C@@H]1C=C[C@H](C)N(c2ccc([N+](=O)[O-])cc2)O1 (stereo not given in full)
inactive: [1] 25.4% | [2] 13.9% | [3] 39.5% | [4] 18.1% | [5] 42.6% | [6] 32.8%

COc1ccc(C(CCl)(CCl)c2ccc(OC)c(C)c2)cc1C
inactive: [1] -23.3% | [2] -74.1% | [3] -30.2% | [4] -4.05% | [5] 5.3% | [6] -20.4%

CCN(CC)CCC1CCNCC1
inactive: [1] 0.5% | [2] -25.2% | [3] -1.8% | [4] 15.8% | [5] -3.9% | [6] 5.75%

CC(c1ccc([N+](=O)[O-])cc1)n1cnc2c(N(CCO)CCO)ncnc21 (stereo not given)
inactive: [1] 6.3% | [2] -1.15% | [3] -13.7% | [4] -3.7% | [5] -12.2% | [6] -0.5%

OC(c1ccccc1)(C(F)(F)F)C(F)(F)F
inactive: [1] 3% | [2] 5.85% | [3] 6.1% | [4] 14.3% | [5] 9.9% | [6] 8.75%

CCOc1nc(=O)n(CC(=O)c2ccc(Cl)s2)cc1F
inactive: [1] 4.55% | [2] 17.4% | [3] -0.8% | [4] -7.8% | [5] 21.6% | [6] 19.6%

Cc1cc(C23OC4COC(C)(C)OC4C2OC(C)(C)O3)nc2ccccc12 (stereo not given)
inactive: [1] -1.35% | [2] 13.6% | [3] 18.6% | [4] -22.1% | [5] 13.1% | [6] 23.6%

CN(C)Cc1c(-c2ccccc2)c(-c2ccccc2)c2ccccn12
inactive: [1] -7.15% | [2] -21.8% | [3] 14.1% | [4] 2.8% | [5] 0.75% | [6] 9.6%

CCc1cccc(C(C)CC)c1NC(=O)CC1C(=O)Nc2ccccc2S1=O (stereo not given)
inactive: [1] 15.2% | [2] 0.65% | [3] 7.2% | [4] 18.1% | [5] 32.5% | [6] 15.2%

CCc1ccccc1OCC(O)CO (stereo not given)
inactive: [1] -21.9% | [2] -2.45% | [3] -6.2% | [4] -11.5% | [5] -8.85% | [6] 27.8%

O=c1cn[nH]c2c(Br)cc(Br)cc12
inactive: [1] 12% | [2] -0.3% | [3] -1.6% | [4] 2.65% | [5] -9.9% | [6] 16.4%

O=C(O)CNC(CO)(CO)CO
inactive: [1] -55% | [2] -60.8% | [3] -36% | [4] -19.8% | [5] -10.8% | [6] -43%

CN1CCCCC(C#N)(c2ccccc2)CC1 (stereo not given)
inactive: [1] -5.25% | [2] 14.1% | [3] 7.85% | [4] -2.2% | [5] 0.8% | [6] 21.4%

Cc1cc(OC(=O)c2c(C)cc(OC(=O)c3c(C)cc(O)cc3O)cc2O)cc(O)c1C(=O)O
inactive: [1] -7.15% | [2] -44.7% | [3] -19.4% | [4] -3.55% | [5] -27.4% | [6] -2.15%

O=C1OCC/C1=C\c1ccsc1
inactive: [1] 6.4% | [2] 10.2% | [3] -6.9% | [4] -6% | [5] -8.3% | [6] -3.4%

Cc1cc(=O)oc2nc(-c3ccccc3)[nH]c(=O)c12
inactive: [1] 0.3% | [2] -10.2% | [3] 3.2% | [4] -5.4% | [5] -7.15% | [6] 18.3%

N[C@@H]1c2c(csc2Br)C(=O)[C@@H]1O
inactive: [1] -5.25% | [2] -6.55% | [3] 13.3% | [4] -6.8% | [5] 0.8% | [6] -14.6%

CC[C@H](/C=C/[C@@H](C)[C@H]1CC[C@H]2[C@@H]3CC[C@@H]4CC(=O)CC[C@]4(C)[C@H]3CC[C@]12C)C(C)C
inactive: [1] 29.9% | [2] -13.8% | [3] 9.6% | [4] 1.15% | [5] 35.5% | [6] 34%

C/[N+]([O-])=N/COC1OC(COC2OCC(O)C(O)C2O)C(O)C(O)C1O (stereo not given)
inactive: [1] 7.5% | [2] -0.4% | [3] 25.6% | [4] 13.8% | [5] 8.85% | [6] 3.7%

NC(CCCCC(=O)O)C(=O)O (stereo not given)
inactive: [1] -30.1% | [2] -22.3% | [3] -12.9% | [4] -38.2% | [5] -11.2% | [6] 0.15%

Nc1c(S(N)(=O)=O)cc(S(N)(=O)=O)cc1S(N)(=O)=O
inactive: [1] 0.75% | [2] -20.6% | [3] -36% | [4] -24.6% | [5] -29.2% | [6] -16%

COC(=O)Oc1ccccc1C(=O)O
inactive: [1] -25.2% | [2] -22.6% | [3] -15.6% | [4] 0.2% | [5] -24.6% | [6] -5.55%

CC(=O)C(C(C)=O)C(c1cccnc1)C(C(C)=O)C(C)=O
inactive: [1] 2.7% | [2] 0.65% | [3] 10% | [4] 0.1% | [5] 25.3% | [6] -10.5%

CC1(CCl)Nc2ccccc2C(=O)N1c1ccccc1 (stereo not given)
inactive: [1] 6.65% | [2] -6.2% | [3] 16.4% | [4] 4.2% | [5] 28.4% | [6] 8.5%

CC/C=C\CCCCC
inactive: [1] 0.4% | [2] -13.7% | [3] -12.6% | [4] 0.05% | [5] -10.8% | [6] 4.7%

CCc1cc2c(Nc3ccccc3)c3c(nc2s1)CCCC3
inactive: [1] -15.3% | [2] -25.8% | [3] -8.75% | [4] 11.5% | [5] 16.4% | [6] -33.5%

O=C(Nc1cc2ccccc2cc1C(=O)O)Nc1cccc2ccccc12
inactive: [1] 10.2% | [2] 7% | [3] 32.6% | [4] 6.2% | [5] 20.1% | [6] 30.3%

CCCOCOCCC
inactive: [1] -22.5% | [2] 0.05% | [3] -13.2% | [4] -28.4% | [5] 11.7% | [6] -27.5%

COc1ccc2c(c1)CCC1=C2CCC2=CC(=O)CC[C@@]21C
inactive: [1] 5.4% | [2] 16.6% | [3] 4.4% | [4] 2.5% | [5] 38% | [6] -12.1%

O=c1[nH]c(=O)n(C2OC(CF)C(O)C2O)cc1N1CCOCC1 (stereo not given)
inactive: [1] 16.9% | [2] 18% | [3] 18% | [4] 17.7% | [5] 19.5% | [6] 33%

O=C(OC1COC(OCc2ccccc2)C(OC(=O)c2ccccc2)C1OC(=O)c1ccccc1)c1ccccc1 (stereo not given)
inactive: [1] 8% | [2] -24.4% | [3] 3.1% | [4] -30.3% | [5] 0.4% | [6] 2.75%

COC1/C=C\OC2(C)Oc3c(C)c(O)c4c(O)c(c(CN(C)C)c(O)c4c3C2=O)NC(=O)/C(C)=C\C=C/C(C)C(O)C(C)C(O)C(C)C(OC(C)=O)C1C (stereo not given)
inactive: [1] 50.5% | [2] -3.1% | [3] -16.7% | [4] 28.2% | [5] -29.9% | [6] -6.45%

C1CCSCCCCCSCCCCCSCCCCCSCC1
inactive: [1] 25.2% | [2] -7.55% | [3] -4.2% | [4] -3.15% | [5] 4.35% | [6] -8.7%

CC(=O)c1nc2ccccc2n1CC(=O)c1ccc([N+](=O)[O-])cc1
inactive: [1] -0.65% | [2] 8.7% | [3] 6.2% | [4] -8% | [5] 3.45% | [6] -8.1%

CCCC(=O)Oc1cc(C)ccc1C(C)(C)C
inactive: [1] -17.9% | [2] -22.6% | [3] -12.3% | [4] -33.6% | [5] -35.6% | [6] -42%

Cc1ccc(-c2nc3ccccc3c(=O)n2/N=C/c2ccc(Cl)cc2Cl)cc1
inactive: [1] 9.05% | [2] 3.85% | [3] 7.65% | [4] 11.1% | [5] 7.35% | [6] 21.4%

Cc1cc(C)c(C2=[N+]([O-])ON3CCc4ccccc4C23)c(C)c1 (stereo not given)
inactive: [1] 1.5% | [2] -7.7% | [3] -3.05% | [4] 4.5% | [5] -5.3% | [6] -3.2%
